Source: PubChem
The sample as a whole holds a higher share of hits than the screen did.
Pf Dd2 growth = blocks in vitro growth of P. falciparum Dd2 | P. falciparum Dd2 growth, SYBR Green, 72 h | Potency, µM (series often up to 28.9 µM), usual class: inhibitors | 4.3% of 120,000 active | AID 1347417; active = well fitted inhibition curve with a large enough effect; note: nearly all actives have a fitted effect of over 65% in size
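Infected erythrocytes (Dd2, 0.3% parasitemia, 2.5% hematocrit final) are added to compound in RPMI-1640/Albumax II medium, grown 72 h at 37C in low oxygen, then lysed with saponin/Triton-X containing SYBR Green and read by fluorescence.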
Each line names hits and unclear results; the compound was inactive in the other large screens; ! = not confirmed by another sample.

O=C(NCCc1noc(C2CC2)n1)c1n[nH]c2ccccc12	none
CC(C)CN1C(=O)CCc2cc(NC(=O)c3ccc(N(C)C)cc3)ccc21	none
COCCN1CCC(CN(Cc2ccncc2)C(=O)c2csc(C)n2)CC1	none
N#Cc1cccc(C(=O)N2CCC3(CC2)CN(C2CCC2)CC3CO)c1 (stereo not drawn)	none
O=C(NCc1ccccc1)c1cnc2n1CCN(Cc1cccc(O)c1)CC2	none
Cc1cc(NC(=O)CCCn2c(C)c3cnn(-c4ccccc4)c(=O)c3c2C)ccc1Br	Pf Dd2 growth 11µM
CN(C)c1ccc(CNC(=O)C2CCN(Cc3cc4ccccc4n3Cc3ccccc3)CC2)cc1	Pf Dd2 growth 11.2µM
Cc1cn2nc(C(=O)NCc3ccc(C(C)C)cc3)cc2c(=O)[nH]1	none
c1c[nH]c(-c2nc3ccncc3[nH]2)c1	Pf Dd2 growth 22µM!
COCCOC1CN(C2CCN(C(=O)c3ccc(C)nc3)CC2)C12CCCCC2 (stereo not drawn)	none
Brc1ccc(-c2ccnc3nc(-c4cccs4)nn23)cc1	none
COc1ccc(Br)cc1CNC(=O)CSc1n[nH]c(-c2ccccc2)n1	none
NC(=O)CNC(=O)[C@@]1(O)C[C@@H](O)[C@H](O)[C@@H](NC(=O)c2ccc(F)c(Cl)c2)C1	none
O=C(c1cc2ccc3cccnc3c2[nH]1)N1CCN(c2cccc(C(F)(F)F)c2)CC1	none
Cn1cccc1CN1CCC(N2CC(OCC3CC3)C23CCCCC3)CC1 (stereo not drawn)	Pf Dd2 growth 0.63µM
CN(C)CCN(Cc1ccco1)C(=O)c1oc2ccccc2c1NC(=O)c1ccccc1	Pf Dd2 growth 11.2µM
Cc1cc(=O)n(CC(=O)Nc2ccc(F)cc2)c(-c2ccccc2)n1	none
COc1cc2cc(CN3CCC(N(C)C)C3)c(-c3cccc(Cl)c3)nc2cc1OC (stereo not drawn)	Pf Dd2 growth 7.94µM
Cc1ccc(C(=O)NC2CC(C)(C)Cc3nc(N4CCOCC4)ncc32)cn1 (stereo not drawn)	none
O=C(NCCCN1CCN(c2ccc(F)cc2)CC1)Nc1ccccc1Cl	Pf Dd2 growth 7.9µM
Cc1ncsc1CCC(=O)N[C@@H]1CCOC[C@H]1OCC(=O)O	none
COc1ccc(CCN(C)C(=O)CC(c2cccc(F)c2)c2cn(C)c3ccccc23)cc1OC (stereo not drawn)	Pf Dd2 growth 2µM
CCOc1ccccc1CN1CCc2nc(N(C)C)[nH]c(=O)c2CC1	none
CN(C)c1ccc(CN2CCc3nc(C4CC4)nc(-c4ccc(O)cc4)c3CC2)cc1	none
CS(=O)(=O)Nc1ccc(C2(C(=O)NCc3ccc4c(c3)OCO4)CCCCC2)cc1	none
COc1ccc(Nc2cnc3ccc(-c4ccc(OC)c(OC)c4)nn23)cc1	Pf Dd2 growth 1.1µM
CCCNc1cc(N2CCC(CCC(=O)N3CCN(c4ccccc4F)CC3)CC2)ncn1	Pf Dd2 growth 11µM
O=C(NCc1ccccc1)c1ccc(CSc2nc3cccnc3n2Cc2ccccc2)cc1	none
COc1cccc(CN(C)C(C)c2cccs2)c1 (stereo not drawn)	none
Cc1ccccc1CN1C(=O)c2ccccc2Sc2ccc(C(=O)N3CCOCC3)cc21	none
O=C(CCn1c(=O)c2cccn2c2cccnc21)N1CCN(c2cccc(C(F)(F)F)c2)CC1	none
COc1ccc(NC(=O)c2nnn(-c3ccc(C(C)C)cc3)c2C)c(OC)c1	none
O=C1N(C2CCNCC2)C(c2ccccc2)C12CCCCC2 (stereo not drawn)	none
Cc1cccc(NC(=O)Cn2c(=O)n(CC3CCC(C(=O)NCCc4ccccc4)CC3)c(=O)c3ccccc32)c1 (stereo not drawn)	Pf Dd2 growth 11.2µM
CCCNC(=O)N1CCC(c2nc(CCOCC3CCOCC3)no2)C1 (stereo not drawn)	none
CN1C(=O)c2ccccc2Sc2ccc(NC(=O)NCc3ccc(Cl)cc3)cc21	none
COc1ccc(C(=O)NC(C(=O)N2CCCC2)C2CCN(C(=O)c3ccccc3)CC2)cc1 (stereo not drawn)	none
COc1ccccc1Cn1cc(C(=O)c2ccc(Cl)cc2)c(=O)c2ccccc21	none
COc1cccc(CC(=O)NC2CCCN(c3cc(-c4ccc(F)cc4)[nH]n3)C2)c1 (stereo not drawn)	none
COC(=O)C1=C(C)N=C2SC=C(CC(=O)Nc3ccc(F)cc3)N2C1c1ccc(OC)cc1OC (stereo not drawn)	none
CCOc1ccc(-c2cc3c(=O)n(CCNC(=O)c4ccc(OC)cc4)ccn3n2)cc1	none
CCOc1ccccc1NC(=O)Cn1c(N2CCOCC2)nc(COC)cc1=O	none
CC(NC(=O)Cn1c(-c2cccs2)cc2cc(F)ccc21)c1ccccc1 (stereo not drawn)	Pf Dd2 growth 1.12µM
CCC1Oc2ccc(NC(=O)c3cccc(F)c3)cc2CN(Cc2ccccc2F)C1=O (stereo not drawn)	none
CCOC(=O)C1=C(C)N=C2SC=C(CC(=O)NC(C)CC)N2C1c1cccc([N+](=O)[O-])c1 (stereo not drawn)	none
COCC(=O)NC1CCC12CCN(C(=O)c1cccs1)CC2 (stereo not drawn)	none
CCOc1ccc(-n2c(SCC(=O)Nc3cc(C)on3)nc3c([nH]c4ccccc43)c2=O)cc1	none
CS(=O)(=O)c1ccc(CC(=O)N2CCc3nn(CC#N)c(=O)n3CC2)cc1	none
CCN(CC)c1ccc(NC(=O)Cn2c(C)c3cnn(-c4ccccc4)c(=O)c3c2C)c(C)c1	none
O=C(c1ccncc1)N1CCCC(Cc2noc(-c3cnccn3)n2)C1 (stereo not drawn)	none
Cc1c(-c2ccc(Cl)cc2)c(=O)oc2c(CN3CCOCC3)c(O)ccc12	Pf Dd2 growth 5.62µM
COc1ccc(CNc2nc3ccccc3c3nc(-c4ccccc4)nn23)cc1	none
O=C(NC[C@H]1Cn2c(-c3ccc(F)cc3)cnc2CO1)c1ccc(Cl)cc1	none
CCOC(=O)c1c(C)[nH]c(C)c1S(=O)(=O)N1CCC(C(=O)N2CCN(c3cccc(C)c3C)CC2)CC1	none
O=C(c1ccc(C(F)(F)F)cc1)N1CCC2(Cc3ccccc3NC2=O)C1 (stereo not drawn)	none
COC(=O)c1ccc2c(c1)N(Cc1ccc(Cl)cc1)C(=O)c1ccccc1S2	none
COc1c(Cl)cc(Cl)cc1/C=C(\C#N)c1nc2ccccc2[nH]1	Pf Dd2 growth 5.6µM
COCCNC(=O)c1coc(COc2ccc3c(c2)C(c2ccc(C)cc2)N(C(=O)C2CC2)CC3)n1 (stereo not drawn)	none
C=CCC1(CO)CCCN(Cc2nc(C)cc(-c3ccccc3)n2)C1 (stereo not drawn)	Pf Dd2 growth 8.9µM
CN(Cc1ccoc1)C(=O)Cn1ccc2ncccc2c1=O	none
CN1C(=O)CS(=O)(=O)C12CCN(C(=O)c1ccc(F)cc1)CC2	none
Fc1ccc(-c2cnc3n2C[C@H](CNCc2ccccc2Cl)OC3)cc1	none
O=C1NCCCCCCN(C(=O)c2cnccn2)[C@H]2C[C@H](C(=O)N3CCc4ccccc4C3)C[C@@H]12	none
O=C(CN1C(=O)NC2(CCOCC2)C1=O)NC1CCc2ccccc21 (stereo not drawn)	none
COc1ccccc1Oc1c(CCC(=O)NCC2CCCO2)c(C)nn1-c1ccc(F)cc1 (stereo not drawn)	none
Cn1nc(C(=O)N2CCN(c3ccc(Cl)cc3)CC2)c2c1-c1ccccc1SC2	none
CCc1ccc(-n2c(=O)c3c4c(sc3n(CC(=O)c3ccc(Cl)cc3)c2=O)CCC4)cc1	none
CC(C)CCN1CCC(N2CCN(C(=O)c3ccc(F)cc3F)CC2)C1=O (stereo not drawn)	none
CS(=O)(=O)N1CCC(C2CCN(C(=O)c3cn[nH]c3)C2)CC1 (stereo not drawn)	none
O=C(Cn1c(=O)n(CC2CCC(C(=O)NCCc3ccccc3)CC2)c(=O)c2ccccc21)Nc1cccc(F)c1 (stereo not drawn)	none
O=C(NCc1ccco1)C1CC(c2ccccc2)CN(C(=O)c2ccoc2)C1 (stereo not drawn)	none
